# Source: PubChem BioAssay AID1347420 (Sanford-Burnham Center for Chemical Genomics, 2020)
# Out of some 1,300 compounds screened, about 980 (75%) were called active. Inconclusive results (about 4%) are left out. The list shows a part of the results. Unmarked numbers belong to inactive results.
# Biological target: Sulfhydryl oxidase 1 (Homo sapiens) (UniProt O00391)
# Test: inhibition of human sulfhydryl oxidase QSOX1 – biochemical, HyperBlu H2O2 luminescence, HTS, primary screen (AID 1347420); further: values above 100% were filed as inconclusive
# Details: recombinant QSOX1, HyperBlu H2O2 luminescence; at 12.5 µM; active compounds read high; active = any value above zero
# Sulfhydryl oxidase 1 (Homo sapiens), sequence (O00391 whole entry, looked up): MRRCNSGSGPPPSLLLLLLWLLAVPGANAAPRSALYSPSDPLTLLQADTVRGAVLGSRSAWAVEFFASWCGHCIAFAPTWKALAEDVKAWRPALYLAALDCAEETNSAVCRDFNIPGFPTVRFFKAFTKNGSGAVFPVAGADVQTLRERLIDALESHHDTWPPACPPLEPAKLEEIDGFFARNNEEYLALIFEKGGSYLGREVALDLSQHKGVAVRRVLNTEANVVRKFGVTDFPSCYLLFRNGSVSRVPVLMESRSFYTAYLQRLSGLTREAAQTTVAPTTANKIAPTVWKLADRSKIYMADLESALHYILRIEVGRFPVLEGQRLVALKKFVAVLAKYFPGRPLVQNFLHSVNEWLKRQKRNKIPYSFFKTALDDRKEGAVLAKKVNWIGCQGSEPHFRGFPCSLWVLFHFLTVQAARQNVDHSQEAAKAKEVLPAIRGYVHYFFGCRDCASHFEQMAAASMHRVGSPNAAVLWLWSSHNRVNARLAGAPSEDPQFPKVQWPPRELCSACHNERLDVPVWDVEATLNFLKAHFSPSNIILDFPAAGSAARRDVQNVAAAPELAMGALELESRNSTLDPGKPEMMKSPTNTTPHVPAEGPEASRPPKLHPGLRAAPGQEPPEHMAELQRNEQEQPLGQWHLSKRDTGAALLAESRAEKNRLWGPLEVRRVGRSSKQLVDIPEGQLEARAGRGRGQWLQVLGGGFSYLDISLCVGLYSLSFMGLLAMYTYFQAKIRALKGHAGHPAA
row,Compound,inhibition
1,C=C1C[C@@]23CC[C@H]4[C@@](C)(CCC[C@@]4(C)C(=O)O)[C@@H]2CC[C@]1(O)C3,9% (active)
2,CC(=O)N1CCN(c2ccc(OC[C@H]3CO[C@](Cn4ccnc4)(c4ccc(Cl)cc4Cl)O3)cc2)CC1,56.3% (active)
3,CN1CCCC1CCOC(C)(c1ccccc1)c1ccc(Cl)cc1 (stereo not drawn),7.6% (active)
4,C[C@H]1O[C@@H](n2cc(F)c(=O)[nH]c2=O)[C@H](O)[C@@H]1O,20% (active)
5,COc1cc2nc(N3CCN(C(=O)C4CCCO4)CC3)nc(N)c2cc1OC (stereo not drawn),8.6% (active)
6,O=C(O)CN(CCOCCOCCN(CC(=O)O)CC(=O)O)CC(=O)O,13.4% (active)
7,NCCNC(=O)c1ncsc1-c1cccc(F)c1,-11.5%
8,CCCCS(=N)(=O)CCC(N)C(=O)O (stereo not drawn),-11.1%
9,COc1ccc(CCn2nnnc2C2(c3ccc(C)cc3)CC2)cc1,14.5% (active)
10,O=C(c1ccccc1)c1ccc2n1CCC2C(=O)O (stereo not drawn),12.6% (active)
11,O=c1[nH]c(=O)c2nc3ccccc3nc2[nH]1,3.9% (active)
12,NC1=NCC2c3ccccc3Cc3ccccc3N12 (stereo not drawn),2.9% (active)
13,CN(C)c1nc(N)c(C(=O)N=C(N)N)nc1Cl,10.2% (active)
14,CC[C@@H](CO)Nc1nc(NCc2ccccc2)c2ncn(C(C)C)c2n1,24.9% (active)
15,CC(N)C1CCC(C(=O)Nc2ccncc2)CC1 (stereo not drawn),23% (active)
16,O=S(=O)(c1cccc2c(Cl)cccc12)N1CCCNCC1,7.1% (active)
17,CN1C[C@H](C(=O)N[C@]2(C)O[C@@]3(O)[C@@H]4CCCN4C(=O)[C@H](Cc4ccccc4)N3C2=O)C[C@@H]2c3cccc4[nH]cc(c34)C[C@H]21,50.6% (active)
18,CCCCCCCCCCCCCCCC(=O)NCCO,8.6% (active)
19,C[C@H](O)C(=O)C1=Nc2c(nc(N)[nH]c2=O)NC1,9.2% (active)
20,CCCCN1CCC(n2c(=O)[nH]c3ccccc32)CC1,16.3% (active)
21,CNc1cc(NS(=O)(=O)c2ccc(N)cc2)nc(NC)n1,1.3% (active)
22,NC(=O)OCC(COC(N)=O)c1ccccc1,6.4% (active)
23,NC(N)=NCCCCN=C(N)N,7% (active)
24,CC#CCOC(=O)c1c(C)nc2sc3c(c2c1N)CCC(O)C3 (stereo not drawn),-4.2%
25,NC(=O)c1cccc(N)c1,19% (active)
26,O=C(O)[C@@H]1C[C@@H](C(=O)O)N1,4.5% (active)

row,Compound,inhibition
1,NC(=O)C(=O)O,11% (active)
2,Cc1nc2c([nH]1)c(=O)n(C)c(=O)n2Cc1ccco1,10.1% (active)
3,CCc1c(C)[nH]c2c1C(=O)C(CN1CCOCC1)CC2 (stereo not drawn),17.7% (active)
4,COc1nc(C)nc(Cl)c1NC1=NCCN1,12.9% (active)
5,CC(N)(Cc1ccc(O)cc1)C(=O)O (stereo not drawn),50.5% (active)
6,CN(C)CCCN1c2ccccc2CCc2ccccc21,31.8% (active)
7,O=c1c2ccccc2nc2n1CCc1c-2[nH]c2ccccc12,5.7% (active)
8,CCOC(=O)Nc1ccc(NCc2ccc(F)cc2)nc1N,40% (active)
9,C#CCCN,25.9% (active)
10,Nc1ncnc2c1ncn2C1CCCC1,12.4% (active)
11,CCCCc1oc2ccccc2c1C(=O)c1cc(I)c(OCCN(CC)CC)c(I)c1,18% (active)
12,CCC(NC(C)C)C(O)c1ccc(O)c(O)c1 (stereo not drawn),38.5% (active)
13,CN(C)C(=O)/N=N/C(=O)N(C)C,13.5% (active)
14,OC[C@H]1NC[C@@H](O)[C@@H]1O,10.5% (active)
15,O=C1N(c2ccccc2)c2ccccc2C1(Cc1ccncc1)Cc1ccncc1,7.6% (active)
16,Cc1cc(Cn2cnc3c2C[C@@H](C(=O)O)N(C(=O)C(c2ccccc2)c2ccccc2)C3)ccc1N,29.8% (active)
17,FC(F)(F)c1ccccc1-n1ccnc1,-11.4%
18,CN(C)CC[C@@H](c1ccc(Cl)cc1)c1ccccn1,3.5% (active)
19,O=C(O)c1cc2cc(Cc3cccnc3)ccc2o1,12.1% (active)
20,CC(C)(C)NCC(O)COc1cccc2[nH]c(=O)[nH]c12 (stereo not drawn),14% (active)
21,Cc1cn([C@H]2C=C[C@@H](CO)O2)c(=O)[nH]c1=O,21.2% (active)
22,NC(=O)c1ncn([C@@H]2O[C@H](CO)[C@@H](O)[C@H]2O)n1,6.1% (active)
23,c1ccc(CN2CCC3(CCCc4ccccc43)CC2)cc1,-10.4%
24,CNC[C@H](O)c1cccc(O)c1,17% (active)
25,Nc1c2c(nc3ccccc13)CCCC2,20.5% (active)
26,COC(=O)C(C)(N)Cc1ccc(O)cc1 (stereo not drawn),2.3% (active)

row,Compound,inhibition
1,CCn1cc(C(=O)O)c(=O)c2ccc(C)nc21,10.1% (active)
2,C(=C\c1ccccc1)/CN1CCN(C(c2ccccc2)c2ccccc2)CC1,-9.7%
3,CC1(C)CCC=[N+]1[O-],6.8% (active)
4,CC(C)COC(=O)OCN1C(=O)CN(CCN2CC(=O)N(COC(=O)OCC(C)C)C(=O)C2)CC1=O,12.5% (active)
5,N[C@@H](Cc1c[nH]c2ccc(O)cc12)C(=O)O,45.4% (active)
6,CNCCc1cnc(CCC(c2ccccc2)c2ccccc2)[nH]1,14.6% (active)
7,CO/N=C(\C(=O)N[C@@H]1C(=O)N2C(C(=O)O)=C(CSc3nc(=O)c(O)nn3C)CSC12)c1csc(N)n1 (stereo partly drawn),24.6% (active)
8,COc1cc(C(O)C(=O)O)ccc1O (stereo not drawn),12.1% (active)
9,Clc1nccc2c1ccc1ccccc12,5.5% (active)
10,COc1ccccc1N1CCN(CCCNc2cc(=O)n(C)c(=O)n2C)CC1,22% (active)
11,CC(C)NCC(O)COc1ccc(CC(N)=O)cc1 (stereo not drawn),7.4% (active)
12,Fc1cccc(/C=N/N=C/c2cccc(F)c2)c1,-1.8%
13,CCN(CC)CCn1c(=O)c(Cc2ccc(OC)cc2)nc2ccccc21,11.3% (active)
14,N#Cc1cc2nc(O)c(O)nc2cc1[N+](=O)[O-],69.8% (active)
15,NNCCc1ccccc1,9.9% (active)
16,O=C1c2ccccc2C(=O)c2c(NCCc3ccc(O)cc3)ccc(NCCc3ccc(O)cc3)c21,60.9% (active)
17,CC(=O)Oc1cc(C(C)C)c(OCCN(C)C)cc1C,0.5% (active)
18,O=C(O)CCC(C(=O)O)N1C(=O)c2ccccc2C1=O (stereo not drawn),-7.5%
19,CNC(=O)[C@H]1O[C@@H](n2cnc3c(NCc4cccc(I)c4)ncnc32)C(O)[C@H]1O (stereo partly drawn),14% (active)
20,Nc1nc2c(ncn2COCCO)c(=O)[nH]1,19.3% (active)
21,CN(CC[C@@H](Oc1ccc(C(F)(F)F)cc1)c1ccccc1)CC(=O)O,21.6% (active)
22,CC(=O)O[C@H]1C(=O)[C@@]2(C)C([C@H](OC(=O)c3ccccc3)[C@]3(O)C[C@H](OC(=O)[C@H](O)[C@@H](NC(=O)c4ccccc4)c4ccccc4)C(C)=C1C3(C)C)[C@]1(OC(C)=O)CO[C@@H]1C[C@@H]2O (stereo partly drawn),-4.9%
23,CCCCCN(CCCCC)C(=O)C(CCC(=O)O)NC(=O)c1ccc(Cl)c(Cl)c1 (stereo not drawn),13.5% (active)
24,C[C@@]1(C2CCCC2)Cc2cc(OCC(=O)O)c(Cl)c(Cl)c2C1=O,18.3% (active)
25,CC(=O)SC1CC2=CC(=O)CC[C@]2(C)C2CC[C@@]3(C)C(CC[C@@]34CCC(=O)O4)C12 (stereo partly drawn),5.4% (active)
26,Cc1ccc2nc(CN(CCN(Cc3nc4ccc(C)cc4[nH]3)Cc3nc4ccc(C)cc4[nH]3)Cc3nc4ccc(C)cc4[nH]3)[nH]c2c1,-0.7%

row,Compound,inhibition
1,CC(C)(C)c1onc(OCP(=O)(O)O)c1CC(N)C(=O)O (stereo not drawn),24.4% (active)
2,C[C@@H]1C(=O)NC2=Nc3cccc(Cl)c3CN21,3.4% (active)
3,Nc1nc(O)c2nc(Br)n(C3OC4COP(=O)(O)O[C@@H]4C3O)c2n1 (stereo partly drawn),9.3% (active)
4,C[C@]12CC[C@@H]3c4ccc(O)cc4CC[C@H]3[C@@H]1CCC2=O,22.4% (active)
5,CN(C(=O)CCCOc1ccc2[nH]c(=O)ccc2c1)C1CCCCC1,13.1% (active)
6,OCC1O[C@H](O)C(Cl)C(O)C1O (stereo partly drawn),23.9% (active)
7,Cc1nc2sccn2c(=O)c1CCN1CCC(=C(c2ccc(F)cc2)c2ccc(F)cc2)CC1,7.1% (active)
8,CC(C)NNC(=O)c1ccncc1,0.1% (active)
9,Oc1ccc(C2CNCc3sccc32)cc1O (stereo not drawn),68.4% (active)
10,COc1ccc2c(c1)c(CC(=O)O)c(C)n2Cc1ccc(Cl)cc1,5.8% (active)
11,NC1(C(=O)O)CCCCC1,12.2% (active)
12,O=C(O)/C=C/c1ccc(O)c(O)c1,74.3% (active)
13,CCCC(CCC)C(=O)O,40.8% (active)
14,COCCOC(=O)C1=C(C)NC(C)=C(C(=O)OC/C=C/c2ccccc2)C1c1cccc([N+](=O)[O-])c1 (stereo not drawn),32.1% (active)
15,CNCCC(Oc1ccccc1C)c1ccccc1 (stereo not drawn),0.9% (active)
16,CN(C)CCC=C1c2ccccc2C=Cc2ccccc21,-6.8%
17,S=C(Nc1ccccc1)Nc1nccs1,35.5% (active)
18,Nc1nc2ccc(Cl)cc2c2nc(-c3ccco3)nn12,27.7% (active)
19,CC(C)c1cccc(C(C)C)c1N1C(=O)c2ccc(O)cc2C1=O,-98.1%
20,O=C1c2ccccc2-c2n[nH]c3cccc1c23,-5.6%
21,c1ccc(C(NCCNC(c2ccccc2)c2ccccc2)c2ccccc2)cc1,7.6% (active)
22,CC(=O)OCC(=O)[C@@]1(O)CC[C@H]2[C@@H]3CCC4=CC(=O)CC[C@]4(C)[C@H]3C(=O)C[C@@]21C,6.5% (active)
23,CCOC(=O)C(C)Oc1cccc2c(=O)n(CC(=O)Nc3ccc4c(c3)OCCO4)ccc12 (stereo not drawn),9.3% (active)
24,CCCCCCC(=O)OC1CC(C)(C)NC(C)(C)C1,-7.9%
25,O=C(CCCCCN1CCN(c2ccccc2-c2ccccc2)CC1)NC1CCCc2ccccc21 (stereo not drawn),22.8% (active)
